# Reference: PubChem BioAssay AID1479 (National Center for Advancing Translational Sciences (NCATS), 2009)
# About 820 (0.29%) of roughly 280,000 compounds were called active. Inconclusive results (about 1%) are left out. Calls come from the whole dose curve; as a rule, active = well fitted curve in either direction with a large enough effect; inconclusive = small, poorly fitted or top-dose-only effect; inactive = flat fitted curve, though single readings scatter. Only a selection was taken, and actives are over-represented in it overall.
# Assay: Total Fluorescence Counterscreen for Inhibitors of the Interaction of Thyroid Hormone Receptor and Steroid Receptor Coregulator 2
# Settings: TRb/SRC2 Texas Red total fluorescence interference; series mostly up to 106 µM; fluorescence change, negative = quenching: at the top concentration
# Description: NIH Molecular Libraries Probe Production Network [MLPCN]
# NIH Chemical Genomics Center [NCGC]
# Assay Provider: R. Kip Guy, St. Jude Children's Research Hospital
# Thyroid receptor (TR) regulates many homeostatic processes including basal metabolism, cardiovascular function, body weight, and lipid trafficking. TR modulators are potential therapeutics for obesity and hyperlipidemias but current thyroid analogs have undesirable side effects, particularly cardiac stimulation. To identify inhibitors that specifically prevent the interaction of TR with the steroid receptor […] 2 (SRC2), a fluorescence polarization assay was screened. This assay detects interaction of the ligand-binding domain of human TRb with a Texas Red labeled SRC2 peptide, corresponding to a 20 amino acid region of the nuclear receptor interaction domain (Arnold et al., 2006). Total fluorescence (555 nm excitation and 632 nm emission) was measured to identify potential fluorescent and light absorbing compounds. Such compounds may be artifacts that interfere with the fluorescence polarization assay.
# Arnold, L. A.; Estebanez-Perpina, E.; Togashi, M.; Shelat, A.; Ocasio, C. A.; McReynolds, A. C.; Nguyen, P.; Baxter, J. D.; Fletterick, R. J.; Webb, P.; Guy, R. K. A high-throughput screening method to identify small molecule inhibitors of thyroid hormone receptor coactivator binding. Sci STKE 2006, p 13.
# NCGC Assay Protocol Summary:
# For screening, 5 uL/well 0.6 uM TRb and 20 nM SRC2 Texas Red in protein buffer (20mM Tris hydrochloride, 100mM NaCl, 10% glycerol, 1mM EDTA, 0.01% NP-40, 1mM DTT, 1uM T3 and 5% DMSO) was dispensed into black solid 1536-well plates (Grenier) using a solenoid-based dispenser. Following transfer of 23 nL compound or DMSO vehicle by a pin tool, the plates were centrifuged 15 s at 1000 RPM and incubated 5 hr at ambient temperature. The plates were read by an Envision (Perkin Elmer) to detect fluorescence polarization of SRC2 Texas Red (555 nm excitation and 632 nm emission). Data were normalized to unbound (all components except TRb) and bound SRC2 Texas Red controls. Total fluorescence (TF) was calculated as follows: TF = S + 2P where S and P are fluorescence readings in the parallel and perpendicular channels, respectively.
# Keywords: NIH Roadmap, MLPCN, MLI, MLSMR, qHTS, NCGC, qHTS, thyroid hormone receptor, steroid receptor coactivator, fluorescence polarization
# % is set by controls: 0 for no effect and ±100 for the full control effect; potency is the fitted concentration of half-maximal effect; tags give direction and shape of the fitted curve or compound fluorescence and quenching.
SMILES,"fluorescence change, negative = quenching",Potency
Cn1c2ccccc2c(=O)c2c(O)cccc21,-3.09% (inactive),–
CCc1cccc(C)c1Nc1c(-c2ccc(N(C)C)cc2)nc2ncccn12,1.78% (inactive),–
Cc1ccc(S(=O)(=O)N2CCCc3cc(NS(=O)(=O)c4cc(C)ccc4C)ccc32)cc1,-1.28% (inactive),–
Cc1ccc(-c2cn3c(n2)sc2cc(C(=O)NCc4cccs4)ccc23)c(C)c1,4.67% (inactive),–
O=C(NCc1cccnc1)C(=O)NCC(c1cccnc1)N1CCN(c2ccccc2)CC1 (stereo unspecified),6.49% (inactive),–
COc1ccc(-c2cn(-c3ccc(OC)cc3)c(=S)[nH]2)cc1,-1.99% (inactive),–
O=C(Nc1ccon1)c1sc2ccccc2c1Cl,-5.33% (inactive),–
COc1ccc(OC)c(NC(=O)CSC2=Nc3ccccc3C3=NC(CC(=O)NCCc4ccccc4)C(=O)N23)c1 (stereo unspecified),-2.61% (inactive),–
COc1cccc(CNC(=O)Cc2csc3nc(-c4ccccc4)cn23)c1,-5.57% (inactive),–
COc1cc2ccccc2cc1C(=O)Nc1cccc(-c2nc3ccccc3o2)c1,0.567% (inactive),–
CCCCNC(=O)c1ccc2c(c1)NC(=O)C(C(C)C)N2 (stereo unspecified),–,0.0562 µM [quencher] (active)
COc1cccc(CNC(=O)c2ccc3c(c2)sc2nc(-c4cccc(OC)c4)cn23)c1,-4.52% (inactive),–
Cn1nnnc1SCCCNCc1ccc(Cl)cc1,8.98% (inactive),–
O=C(Cn1c(=O)nc(-c2ccccc2)c2cc(Cl)ccc21)NCc1ccc(Cl)cc1,-1.77% (inactive),–
CCN(CC)S(=O)(=O)c1ccc2c(c1)nc(CN(C)C(=O)Nc1ccc(Cl)cc1)n2C,0.355% (inactive),–
CCc1ccccc1NC(=O)Cn1c(=O)n(-c2cccc(C)c2)c(=O)c2c1c1cc(OC)ccc1n2C,-1.44% (inactive),–
O=C(c1ccco1)n1nc(-c2ccc(Cl)cc2)nc1NCc1ccccc1,2.98% (inactive),–
CCc1c(C(=O)O)c(=O)cnn1-c1ccc(Cl)cc1,-12.7% [at 201 µM] (inactive),–
Cc1ccccc1CNC(=O)CCc1cn(Cc2ccccc2C)c2ccccc12,-3.5% (inactive),–
CCCCCCCCCCCCCCCC,-2.34% [at 201 µM] (inactive),–
Cc1c(Cl)cccc1NC(=O)C1CCCN(c2ncnc3onc(C)c23)C1 (stereo unspecified),1.28% (inactive),–

SMILES,"fluorescence change, negative = quenching",Potency
COc1cc(OC)c(-n2cc(-c3ccc(Cl)cc3)[nH]c2=O)cc1Cl,–,126 µM [quencher] (active)
CC(C)Sc1oc(-c2cccs2)nc1S(=O)(=O)c1ccc(Cl)cc1,-1.53% (inactive),–
CC1CCN(S(=O)(=O)c2ccc3c(c2)N(CC(=O)NCc2ccccc2Cl)C(=O)CO3)CC1,-0.255% (inactive),–
COC(=O)c1sc(=S)n(-c2ccccc2)c1N,-0.443% (inactive),–
Cc1ccc(S(=O)(=O)n2nc(-c3ccc(Cl)cc3)nc2NCc2ccccc2)cc1,–,1000 µM [quencher] (active)
CCN(c1ccc(Cl)cc1)S(=O)(=O)c1nnc(NC(=O)c2ccco2)s1,-8.1% (inactive),–
Cc1ccc(-n2c(SCC(=O)c3ccccc3)nc3c([nH]c4ccccc43)c2=O)cc1,-3.63% (inactive),–
CCOc1ccc2nc(N3CCCC(C(=O)Nc4cc(C)ccc4C)C3)sc2c1 (stereo unspecified),–,20 µM [quencher] (active)
Cc1ccc(N)c(S(=O)(=O)O)c1,-6.26% [at 201 µM] (inactive),–
COc1ccc(S(=O)(=O)NCc2cccn2Cc2cccc(C)c2)cc1Cl,-1.88% (inactive),–
CC1CCCN(c2nc3c(S(=O)(=O)c4ccc(C(C)C)cc4)nnn3c3ccsc23)C1 (stereo unspecified),-1.97% (inactive),–
COc1ccc(OC)c(CN2C(=O)CCC2(C)C(=O)NC2CCCCCC2)c1 (stereo unspecified),-0.653% (inactive),–
O=C(Cn1c(=O)n(Cc2cccs2)c(=O)c2cccnc21)Nc1ccc(F)cc1,-105% [at 53 µM] (inactive),–
COc1cc(OC)c(-n2c(C)cc(C=O)c2C)cc1Cl,0.922% (inactive),–
COc1cc(OC)cc(C(=O)Nc2ccc3nc(Nc4cccc(C(F)(F)F)c4)cc(C)c3c2)c1,-12.6% (inactive),–
Cc1ccc(-c2noc(CSc3nnc(-c4ccc(Cl)cc4)n3C)n2)cc1,6.15% (inactive),–
COc1ccc(CCNC(=O)c2cc3cccc4c3n2CC(C)S4)c(OC)c1OC (stereo unspecified),-1.75% (inactive),–
O=C(NCC(c1ccc2c(c1)OCO2)N1CCN(c2ccccc2)CC1)C(=O)Nc1ccccc1F (stereo unspecified),-23.7% (inactive),–
CCC(=O)N1N=C(c2ccc(OC)cc2)CC1c1cn(-c2ccccc2)nc1-c1cccs1 (stereo unspecified),0.912% (inactive),–
O=S(=O)(c1cccs1)N1CCN(Cc2ccccc2)CC1,-0.111% (inactive),–
Cc1cc2oc(=O)cc(CN3CCN(S(=O)(=O)c4cccs4)CC3)c2cc1C(C)C,–,7.08 µM [quencher] (active)

SMILES,"fluorescence change, negative = quenching",Potency
CCOc1cccc(NC(=O)c2ccc(F)c(S(=O)(=O)N(CC)c3cccc(C)c3)c2)c1,-2.68% (inactive),–
Cc1ccc(C)c(N2CCN(C(c3ccccc3)c3nnc(-c4ccccc4)o3)CC2)c1 (stereo unspecified),0.0308% (inactive),–
Fc1ccc(CN2CCc3nc(Nc4ccccc4)ncc3C2)cc1F,-1.99% (inactive),–
COCCCNC(=O)c1c(NC(=O)c2cc(=O)c3cc(C)c(C)cc3o2)sc2c1CCCC2,8.54% (inactive),–
CC(=O)c1cccc(Nc2ccc3cc(S(=O)(=O)N4CCC(C)CC4)ccc3n2)c1,-2.64% (inactive),–
Cc1ccc(C)c(N2CCN(S(=O)(=O)c3ccc4c(c3)C(C(C)C)C(=O)N4)CC2)c1 (stereo unspecified),-3.11% (inactive),–
COCCNc1ncnc2c1c(-c1ccccc1)cn2-c1ccc(C)c(Cl)c1,-0.894% (inactive),–
CCc1cccc(NC(=O)Cn2nc(CC)n3c(cc4cc(C)ccc43)c2=O)c1,-3.05% (inactive),–
CCOC(=O)c1scc(-c2ccc(C)cc2)c1S(=O)(=O)Nc1cc(C)ccc1C,-5.89% (inactive),–
Cc1nc2nc(SCC(=O)NC3CCC(C)CC3)nn2c(C)c1Cc1ccccc1Cl (stereo unspecified),-2.74% (inactive),–
COc1ccc(CNc2nc(-c3ccccc3)nn2C(=O)c2ccccc2OC)cc1,1.36% (inactive),–
Cc1ccc(C)c(Oc2c(C(F)(F)F)oc3c(CN4CCN(C)CC4)c(O)ccc3c2=O)c1,0.669% (inactive),–
CCOCCCNC(=O)c1c(NC(=O)Cc2coc3ccc(C)cc23)sc2c1CCC2,–,35.5 µM [quencher] (active)
Cc1ccc(Cn2c(CNC(=O)Cc3cccc(C)c3)nc3cccnc32)cc1,0.294% (inactive),–
CCOC(=O)c1ccc(NC(=O)CCn2c(=O)oc3ccccc32)cc1,–,501 µM [quencher] (active)
CCOc1ccccc1NC(=O)Cn1c(=O)n(-c2cccc(C)c2)c(=O)c2c1c1cc(OC)ccc1n2C,0.837% (inactive),–
CSc1ccccc1NC(=O)CCS(=O)(=O)c1nc(-c2cccs2)cc(C(F)(F)F)n1,-0.205% (inactive),–
CN(C)S(=O)(=O)c1cccc(NC(=S)N/N=C/C(=O)c2ccccc2)c1,–,4.47 µM [quencher] (active)
O=C(CCSCc1ccccc1F)N1CCN(c2ccc(Cl)cc2)CC1,-2.62% (inactive),–
